We go through 21 molecules from PubChem BioAssay AID743311 (Broad Institute, 2014).

Measured potencies and affinities stand elsewhere. Activity calls are given as the source filed them. No rule for the calls is given here.

The nature of this test: toxicity to HepG2 liver cells – cell-based, plate reader, dry powder, set 6, cytotoxicity control, dose response (AID 743311). Particulars: series mostly up to 26 µM.
As for `COc1ccccc1OCCn1c(=S)[nH]c2ccccc21`, the call was inactive. As to `Clc1ccc(OCCn2cnc3ccccc32)cc1`, the molecule was called inactive.

As to `Cc1ccc(OCCn2cnc3cc(C)c(C)cc32)cc1`, the call was inactive.

Regarding `COc1ccccc1OCCn1c(SC)nc2ccccc21`, the molecule was called inactive.

As to `CC(C)(C)c1ccc(OCCn2c(CO)nc3ccccc32)cc1`, the molecule was classed as inactive. `CC(C)Oc1cccc(OCCn2cnc3ccccc32)c1`: the outcome was inactive. The value for `CCSc1nc2ccccc2n1CCOc1ccccc1` was “inactive”; that for `c1ccc2c(c1)ncn2CCOc1ccc2c(c1)CCC2` was “inactive”; that for `Cc1cccc(OCCn2c(=S)[nH]c3ccccc32)c1` was “inactive”. With `Fc1cccc2c1[nH]c(=S)n2CCOc1ccccc1` the entry was “inactive”; with `Fc1ccc2c(c1)[nH]c(=S)n2CCOc1ccccc1`, “inactive”. Consider `Cc1ccc(C(C)C)c(OCCn2c(=S)[nH]c3ccccc32)c1`, for which the molecule was called inactive. With `Cc1ccc2c(c1)[nH]c(=S)n2CCOc1ccccc1` the entry was “inactive”; with `COc1cccc(OCCn2cnc3ccccc32)c1`, “inactive”. The value for `Cc1cc2ncn(CCOc3ccccc3)c2cc1C` was “inactive”; that for `COCc1nc2ccccc2n1CCOc1ccc(C(C)(C)C)cc1` was “inactive”; that for `Cc1cccc(OCCn2c(=S)[nH]c3c(F)cccc32)c1` was “inactive”. With `CCc1nc2ccccc2n1CCOc1ccccc1` the entry was “inactive”; with `Cc1ccc(C(C)C)c(OCCn2c(NC#N)nc3ccccc32)c1`, “inactive”. Turning to `Cc1ccc(C(C)C)c(OCCn2c(=O)[nH]c3ccccc32)c1`, the result was inactive. With `Fc1ccc(OCCn2c(=S)[nH]c3ccccc32)cc1` the entry was “inactive”.
